Bioassay records (PubChem BioAssay)
V-ATPase pHluor – yeast V-ATPase proton transport regulation by pHLuorin | S. cerevisiae, pHLuorin cytosolic pH fluorescence | response, % at 10 µM | actives 0.37% (n = 350,000) | AID 504577; in the data active means response mostly above about 7.3%, no sharp cut-off; inactive means mostly below about 5.4%; further: actives read high
Efflux pump mplx – antifungal efflux pump inhibition, Nile Red retention. S. cerevisiae Candida pump triplex. inhibition, % at 10 µM. actives 0.44% (n = 330,000). AID 485275;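 active means plate passing quality check with inhibition over a set limit, or well fluorescence over plate mean plus 4 SD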;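 further: Nile Red retained in pooled yeast measured as flow cytometry median fluorescence; 0% = buffer negative control and 100% = Enniatin B positive control; higher means more Nile Red kept so more efflux inhibition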
ATG4B inh – blocks human ATG4B protease cleavage of LC3 substrate. actives 0.51% (n = 340,000). Q9Y4P1. ATG4B cleavage of LC3-PLA2, NBD-HPC fluorescence, 1 h. inhibition, % at 8.33 µM; in the data active means inhibition above about 40%
Target sequence (Q9Y4P1 whole entry, looked up): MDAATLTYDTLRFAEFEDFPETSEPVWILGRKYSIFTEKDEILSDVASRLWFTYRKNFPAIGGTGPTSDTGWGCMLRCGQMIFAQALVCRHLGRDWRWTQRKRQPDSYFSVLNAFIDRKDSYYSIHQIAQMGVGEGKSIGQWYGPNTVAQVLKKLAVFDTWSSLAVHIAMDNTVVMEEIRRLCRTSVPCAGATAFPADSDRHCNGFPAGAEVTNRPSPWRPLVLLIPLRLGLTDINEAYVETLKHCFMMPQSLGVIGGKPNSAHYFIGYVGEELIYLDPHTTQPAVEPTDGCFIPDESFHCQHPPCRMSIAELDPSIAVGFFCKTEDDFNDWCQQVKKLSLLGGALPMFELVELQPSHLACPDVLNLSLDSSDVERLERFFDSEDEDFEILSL
Mot1-301 SUMO – SUMOylation pathway inhibition by Mot1-301 growth rescue; actives 1% (n = 320,000); growth rescue, % at 18.8 µM; S. cerevisiae Mot1-301 growth rescue, ATP luminescence, 38.5C; percent above DMSO median, 100 means doubled;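 active means every valid replicate shows activation above 250% relative to neutral control wells; inactive means the rest, any valid replicate at or below 250%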;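 further: OY570 slx delta 5 strain wells were the positive control but not used for scaling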
AI-2 QS modul – Vibrio harveyi AI-2 quorum sensing modulation | AID 2094 | Vibrio harveyi JMH597 AI-2 luminescence/OD600 ratio, 9 h; stronger effect = lower value; strain lacks LuxN and CqsS sensors; 0 = neutral-control median | actives 0.4% (n = 300,000) | activity change, % at 7.5 µM; in the data active means activity change below about -75%, passing the limit was not always enough;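 further: luminescence divided by OD600 gain over 9 h not by final OD600 alone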
Active calls of the source: *; x = no result given; + = active, no number. Rows were chosen to be rich in hits. Some 2.5% of all compounds tested hit in one or more screens of this group.

SMILES	V-ATPase pHluor	Efflux pump mplx	ATG4B inh	Mot1-301 SUMO	AI-2 QS modul
O=C(O)c1ccccc1NS(=O)(=O)c1cccc(C(F)(F)F)c1	18*	0	-11	-14	29
Cc1cc(O)cc(O)c1C(=O)Cc1cscn1	4	0	-6	353*	9
NCCCC[C@H](NC(=O)C1CCNCC1)c1nnc(CN)o1	x	x	x	-3	12
CC(C)c1ccc(NCCC(=O)c2ccc(Br)cc2)cc1	1	0	1	324*	16
CCN(C(=O)COC(=O)/C=C/c1ccc(C)o1)c1c(N)n(Cc2ccccc2)c(=O)[nH]c1=O	2	x	-4	x	x
Cc1cc(NS(=O)(=O)c2ccc(NC(=O)Cc3cccs3)cc2)no1	2	0	-3	-1	-78*
CCOC(=O)c1ccc(NC(=O)CCc2ccc(CC)o2)cc1	-2	0	4	4	-14
CC(Oc1ccc(Br)cc1)C(=O)NNC(=O)CCN1CCN(c2ccccc2)CC1 (stereo not given)	1	0	0	-11	-92*
O=C(NCc1ccc(F)cc1)c1cccs1	2	0	0	318*	4
COc1ccc(CNC(=O)CN2CCN(c3ccccc3O)CC2)cc1OC	-3	0	-9	4	3
Cc1ccc(Nc2ncccc2C(=O)O)cc1C	0	0	-1	-7	-79*
O=C(CCOc1ccccc1)Nc1ccc([N+](=O)[O-])cc1	5	0	-9	-7	-79*
CCN1CCN(Cc2c(O)ccc3c(=O)c(-c4ccccc4OC)coc23)CC1	4	0	-11	4	26
CCOC(=O)C1=C(CC)Nc2ccccc2N=C1NC(=O)Nc1ccc(Cl)c(Cl)c1	-1	0	62*	8	-32
COc1ccc(CNC(=O)COC(=O)c2cc(-c3ccc(Cl)s3)nc3ccccc23)cc1	3	0	-7	276*	-1
CCOC(=O)c1cnc(-c2ccccc2)[nH]c1=O	3	0	-5	320*	41
CCCCOc1ccc(-c2nc(=S)[nH][nH]2)cc1	-2	0	-3	8	-89*
COc1ccc(OC)c(C(O)c2nc3ccccc3n2C(C)C)c1 (stereo not given)	4	0	-4	304*	23
CCNC(=O)c1ccc(CSc2nc3ccccc3s2)cc1	0	0	8	87	29
CC(=O)N1c2ccc(S(=O)(=O)N3CCC(C(=O)N4CC(C)CC(C)C4)CC3)cc2CC1C (stereo not given)	0	0	16	-2	14
Cc1ccc(S(=O)(=O)Nc2ccsc2C#N)cc1	-7	0	1	-1	22
O=C(C1COc2ccccc2O1)N1CCN(c2nc3ccc([N+](=O)[O-])cc3s2)CC1 (stereo not given)	-2	0	6	535*	15
CN1CCN(c2ccc(C(CC(N)=O)NC(=O)Cc3cccc4ccccc34)cc2[N+](=O)[O-])CC1 (stereo not given)	-1	0	-6	-9	50
CC1CN(C(=O)COC(=O)c2ccc(S(=O)(=O)N(C)C)cc2)CC(C)O1 (stereo not given)	0	0	-14	20	1
CCC(C)N1C(=O)/C(=C/c2c(NCCCOC(C)C)nc3c(C)cccn3c2=O)SC1=S (stereo not given)	0	0.8*	3	100	x
SMILES	V-ATPase pHluor	Efflux pump mplx	ATG4B inh	Mot1-301 SUMO	AI-2 QS modul
CN[C@H](CC(=O)O)C(=O)O	1	0	-2	307*	5
COc1ccc(NC(=O)COC(=O)c2ccc(OC)c(S(=O)(=O)N3CCCC3)c2)cc1OC	3	0	-9	-12	x
O=[N+]([O-])c1ccc(S(=O)(=O)Nc2nc(-c3ccccc3)cs2)cc1	1	0	4	4	-3
COc1cc2c(cc1OC)C(c1ccccc1O)N(C1CC(=O)N(c3ccccc3)C1=O)CC2 (stereo not given)	-2	0	-11	50	x
Cc1ccccc1NC(=O)CCC(=O)N/N=C/c1cc([N+](=O)[O-])ccc1O	1	0	-8	29	-109*
CCOC(=O)N1CCN(C(=O)c2cn(CC)c3ccc(S(=O)(=O)N4CCOCC4)cc3c2=O)CC1	2	0	-5	-7	8
Cc1ccc(CN2CCN(/N=C/c3ccc(C(F)(F)F)cc3)CC2)c(C)c1	4	1	3	326*	41
Cc1cc(O)c(-c2cc(C(=O)Nc3cccnc3)[nH]n2)cc1C	4	0	-3	-3	-1
O=C(O)c1ccc(N/N=C/c2ccc(F)c(F)c2)cc1	-21	1	-1	-13	-94*
N#CC(C#N)=C1C=CC=CN1/C(=C\c1ccccc1)C(=O)c1cccs1	7	0	-8	-5	17
O=C(C#Cc1ccccc1)c1ccco1	2	0	-8	43	-94*
O=[N+]([O-])c1cccc(C(=Nc2ccccc2Cl)NO)c1	0	0	5	-7	-91*
COCCNC(=O)C(=O)Nc1cc2c3c(c1)CCC(=O)N3CCC2	-2	0	-2	-23	11
OC(COC1CCCCC1)CN1CCCCC1 (stereo not given)	-7	0	4	-8	5
CCN1C2=C(C(=O)CCC2)C(c2ccc(O)c(Br)c2)C2=C1CCCC2=O	1	0	4	6	13
COc1ccc2cc(C(C)C(=O)N3CCC(C(N)=O)CC3)ccc2c1 (stereo not given)	5	0	-3	166	-9
O=C(/C=C/c1ccccc1)NC(=S)NNC(=O)c1cccnc1	7	0	-4	-1	-111*
O=C(COc1ccccc1)Nc1nnc(-c2ccc(Cl)s2)o1	-6	0	3	-9	-87*
Cc1ccc(NC(=O)CSc2nnc(-c3cnccn3)n2-c2ccccc2)cc1	16*	0	-2	-15	23
COc1ccc(CCN(CC(=O)NC(C)(C)C)C(=O)Cn2nnc(-c3ccc(C)o3)n2)cc1OC	2	0	-2	1	22
COc1ccc(-n2c(SCC(=O)Nc3cc(C(=O)O)ccc3C)nc3ccccc3c2=O)cc1Cl	1	0	18	-2	-6
CCN(CC)C(=O)C1=C(C)N(CCC2=CCCCC2)C(=O)C(CC(=O)NCCCN(C)C)C1 (stereo not given)	-1	x	x	x	x
Brc1ccc(CSc2nnc(-c3ccccn3)n2Cc2ccco2)cc1	-1	0	50*	11	5
O=C(Cn1cnc2c(nnn2Cc2ccc(F)cc2)c1=O)Nc1ccccc1	2	0	-6	4	-11
C=CCn1c(SCC(=O)Nc2ccc(O)cc2)nc2sc(C)c(C)c2c1=O	9	x	-3	x	x
SMILES	V-ATPase pHluor	Efflux pump mplx	ATG4B inh	Mot1-301 SUMO	AI-2 QS modul
c1ccc(COc2ccc(Oc3nc(N4CCCCC4)nc(N4CCOCC4)n3)nn2)cc1	0	0	-14	-2	6
Cc1cccc(NS(=O)(=O)c2ccc(C)c(C(=O)NC3CCN(Cc4ccccc4)CC3)c2)c1	3	x	-10	x	x
COc1cccc(CNC(=O)Cn2ncc3c(=O)oc4ccccc4c32)c1	6	0	-3	8	12
NC(=O)C(c1ccc(Cl)cc1)c1ccc(Sc2ccc(Cl)cc2)nn1 (stereo not given)	-3	0	-2	17	-83*
O=[N+]([O-])c1ccc(Sc2cccc[n+]2[O-])c2nonc12	-5	x	-7	x	-129*
Cn1nc(C(C)(C)C)c([N+](=O)[O-])c1C(=O)N1CCCCCC1	3	0	-8	444*	20
